From PubChem BioAssay (NCATS)
Results filed as inconclusive are left out. Unmarked numbers belong to inactive results. Calls come from the whole dose curve; as a rule, active = well fitted inhibition curve with a large enough effect; inconclusive = small, poorly fitted or top-dose-only effect; inactive = flat fitted curve, though single readings scatter.

molecular target: Luciferin 4-monooxygenase (Photinus pyralis) (UniProt P08659); assay: Biochemical firefly luciferase enzyme assay for NPC (AID 624030);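 note: purified P. pyralis luciferase at 10 nM with luciferin and ATP substrate; 0% = DMSO and -100% = full luciferase inhibition by PTC124 control; nearly all actives have a fitted effect of over 70% in size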; conditions: purified P. pyralis luciferase, luminescence, 5 min; series mostly up to 58.6 µM; activity change, negative = inhibition: at the top concentration
Sequence (P08659 whole entry, looked up): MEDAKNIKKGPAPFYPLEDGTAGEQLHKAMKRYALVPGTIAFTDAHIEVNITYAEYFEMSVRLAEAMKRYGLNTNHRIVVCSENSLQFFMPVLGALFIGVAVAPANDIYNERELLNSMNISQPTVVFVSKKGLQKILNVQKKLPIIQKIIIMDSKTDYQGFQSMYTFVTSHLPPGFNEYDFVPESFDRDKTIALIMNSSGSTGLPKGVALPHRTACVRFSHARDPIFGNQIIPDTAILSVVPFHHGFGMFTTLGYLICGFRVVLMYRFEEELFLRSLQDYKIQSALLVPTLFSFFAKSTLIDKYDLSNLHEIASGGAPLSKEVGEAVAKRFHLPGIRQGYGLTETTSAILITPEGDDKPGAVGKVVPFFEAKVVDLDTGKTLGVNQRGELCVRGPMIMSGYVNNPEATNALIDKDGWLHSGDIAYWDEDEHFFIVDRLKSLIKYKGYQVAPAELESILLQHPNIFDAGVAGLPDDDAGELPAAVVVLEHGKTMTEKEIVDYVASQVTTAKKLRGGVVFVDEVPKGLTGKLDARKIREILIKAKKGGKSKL
Procedure, shortened: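 Purified P. pyralis luciferase at 10 nM in 50 mM Tris Acetate (final), luminescence read within 5 minutes of enzyme addition to compounds. Activity normalised to PTC124 versus DMSO; concentration-response curves classed by r2, magnitude and activity.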

SMILES | activity change, negative = inhibition
Oc1ccc2c3c1OC1C(O)C=CC4[C@@H](C2)NCC[C@]314 (stereo partly drawn) | 0.631% [at 123 µM]
CCc1cc(OC)c(CC(C)N)cc1OC (stereo not drawn) | -0.396% [at 123 µM]
C[N+]1(CCF)[C@@H]2CC[C@@H]1CC(OC(=O)C(O)(c1ccccc1)c1ccccc1)C2 (stereo partly drawn) | 3%
